# Test results published in PubChem BioAssay (NCATS).
# Several values for one entry are separate records, joined by “and”; a condition that tells them apart may be missing. Equal values may be shown once. Inconclusive results are not listed. Where a call stands in place of a potency, no number is given. Activity calls are given as the source filed them. Calls come from the whole dose curve; as a rule, active = well fitted curve in the direction sought with a large enough effect; inconclusive = small, poorly fitted or top-dose-only effect, or another doubt; inactive = no such curve, though single readings can be large; an effect the other way counts as inactive or inconclusive.
# How the values were obtained:
# [1] = qHTS of pediatric cancer cell lines to identify multiple opportunities for drug repurposing: Primary screen for DAOY cells (AID 1347090); note: nearly all actives have a fitted effect of over 55% in size
# In short: (§1)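 Viability measured as metabolically active cells via CellTiter-Glo luminescence following 48 hours of compound exposure, 11-point dilutions in confirmatory testing. 500-1,000 cells/well plated 5 hours before dosing; controls were DMSO and 2.3 µM bortezomib.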
# [2] = qHTS of pediatric cancer cell lines to identify multiple opportunities for drug repurposing: Primary screen for SJ-GBM2 cells (AID 1347091)
# In short: as §1
# [3] = qHTS of pediatric cancer cell lines to identify multiple opportunities for drug repurposing: Primary screen for A673 cells (AID 1347092); note: nearly all actives have a fitted effect of over 45% in size
# In short: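 A673 cells (500-1,000 cells/well) were treated 48 hours at 37 degrees C with compounds at 11-point (0.78 nM to 46 µM) or 8-point (0.59 nM to 46 µM) dilutions. Viability read by CellTiter-Glo luminescence; concentration-response curves fitted.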
# [4] = qHTS of pediatric cancer cell lines to identify multiple opportunities for drug repurposing: Primary screen for SK-N-MC cells (AID 1347093)
# In short: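 Metabolically active cells were quantified by ATP-dependent luminescence (CellTiter-Glo, 15 min at room temperature) following 48 h treatment. Cells had been plated at 500-1,000 per well and settled for 5 h beforehand.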
# [5] = qHTS of pediatric cancer cell lines to identify multiple opportunities for drug repurposing: Primary screen for BT-37 cells (AID 1347094)
# In short: (§2)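 Following a 5-hour attachment period, cells at 500-1,000/well received compounds and were cultured for 48 hours. CellTiter-Glo was added and luminescence read to estimate viable, metabolically active cells.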
# [6] = qHTS of pediatric cancer cell lines to identify multiple opportunities for drug repurposing: Primary screen for NB-EBc1 cells (AID 1347095)
# In short: as §2
# [7] = qHTS of pediatric cancer cell lines to identify multiple opportunities for drug repurposing: Primary screen for U-2 OS cells (AID 1347096); note: nearly all actives have a fitted effect of over 50% in size
# In short: (§3)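 Viability after 48 h compound treatment at 37C, 500-1,000 cells/well, read as ATP luminescence with CellTiter-Glo. Primary screens used 11-point (MIPE, 0.78 nM-46 µM) or 8-point (NPC, 0.59 nM-46 µM) final concentrations; follow-up screens used 11-point dilutions.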
# [8] = qHTS of pediatric cancer cell lines to identify multiple opportunities for drug repurposing: Primary screen for Saos-2 cells (AID 1347097); note: nearly all actives have a fitted effect of over 40% in size
# In short: as §2
# [9] = qHTS of pediatric cancer cell lines to identify multiple opportunities for drug repurposing: Primary screen for SK-N-SH cells (AID 1347098); note: nearly all actives have a fitted effect of over 65% in size
# In short: (§4)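 Cells (500-1,000/well) rested 5 h, then received compounds for 48 h; metabolically active cells were measured by CellTiter-Glo luminescence. Final concentrations spanned up to 46 µM (MIPE, 11-point) or 0.59 nM-46 µM (NPC, 8-point) in primary screens, 11-point in follow-ups.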
# [10] = qHTS of pediatric cancer cell lines to identify multiple opportunities for drug repurposing: Primary screen for NB1643 cells (AID 1347099); note: nearly all actives have a fitted effect of over 50% in size
# In short: as §2
# [11] = qHTS of pediatric cancer cell lines to identify multiple opportunities for drug repurposing: Primary screen for LAN-5 cells (AID 1347100)
# In short: as §3
# [12] = qHTS of pediatric cancer cell lines to identify multiple opportunities for drug repurposing: Primary screen for Rh18 cells (AID 1347102); note: nearly all actives have a fitted effect of over 65% in size
# In short: as §3
# [13] = qHTS of pediatric cancer cell lines to identify multiple opportunities for drug repurposing: Primary screen for OHS-50 cells (AID 1347103); note: nearly all actives have a fitted effect of over 40% in size
# In short: as §4
# [14] = qHTS of pediatric cancer cell lines to identify multiple opportunities for drug repurposing: Primary screen for TC32 cells (AID 1347089); note: nearly all actives have a fitted effect of over 60% in size
# In short: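 TC32 cells, 500-1,000/well in growth medium, compound-treated 48 h at 37 °C; viability from CellTiter-Glo luminescence. Primary screen: MIPE 11-point (0.78 nM–46 µM final), NPC 8-point (0.59 nM–46 µM final); confirmatory at 11-point dilutions.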
# [15] = qHTS of pediatric cancer cell lines to identify multiple opportunities for drug repurposing: Primary screen for BT-12 cells (AID 1347101); note: nearly all actives have a fitted effect of over 25% in size
# In short: as §4
# [16] = qHTS of pediatric cancer cell lines to identify multiple opportunities for drug repurposing: Primary screen for RD cells (AID 1347104); note: nearly all actives have a fitted effect of over 55% in size
# In short: as §2
# Potency is the fitted concentration of half-maximal effect.
SMILES,Potency [1],Potency [2],Potency [3],Potency [4],Potency [5],Potency [6],Potency [7],Potency [8],Potency [9],Potency [10],Potency [11],Potency [12],Potency [13],Potency [14],Potency [15],Potency [16]
O=c1oc2c(O)c(O)cc3c(=O)oc4c(O)c(O)cc1c4c23,inactive,inactive,inactive,inactive,inactive,inactive,inactive,inactive,inactive,inactive,inactive,inactive,inactive,–,–,–
CN(Cc1cc(Br)cc(Br)c1N)C1CCCCC1,inactive,inactive,inactive,–,inactive,–,inactive,–,inactive,inactive,inactive,inactive,–,inactive,inactive,–
Cc1nnc(NS(=O)(=O)c2ccc(N)cc2)s1,–,–,–,0.833 µM (active),–,–,inactive,–,–,–,–,–,–,inactive,inactive,–
CCCCc1oc2ccc(NS(C)(=O)=O)cc2c1C(=O)c1ccc(OCCCN(CCCC)CCCC)cc1,–,11.8 µM (active),1.18 µM (active),21.1 µM (active),17.2 µM (active) and 27.6 µM (active),–,–,–,27.1 µM (active) and 17.2 µM (active),18.7 µM (active),11.8 µM (active) and 18.8 µM (active),18.7 µM (active),10.9 µM (active) and 15.5 µM (active),inactive,19.3 µM (active) and 12.3 µM (active),–
Cc1ccnc2c1NC(=O)c1cccnc1N2C1CC1,inactive,inactive,inactive,–,–,inactive,inactive,inactive,–,inactive,inactive,inactive,–,inactive,inactive,inactive
CN(CCOc1ccc(CC2SC(=O)NC2=O)cc1)c1ccccn1 (centres undefined),inactive,inactive,inactive,–,inactive,inactive,inactive,inactive,inactive,inactive,inactive,inactive,inactive,inactive,inactive,–
CC[C@H](C)C(=O)O[C@H]1C[C@@H](C)C=C2C=C[C@H](C)[C@H](CC[C@@H]3C[C@@H](O)CC(=O)O3)[C@H]21,8.41 µM (active) and 9.35 µM (active),9.44 µM (active) and 13.2 µM (active),–,inactive,–,–,inactive,5.9 µM (active),4.86 µM (active) and 19.2 µM (active),inactive,inactive,–,6.92 µM (active) and 9.68 µM (active),inactive,1.23 µM (active) and 3.43 µM (active),inactive
O=S(=O)(O)CCS,inactive,inactive,inactive,–,inactive,–,inactive,inactive,inactive,–,inactive,inactive,–,inactive,inactive,inactive
O[C@@H](CNC[C@H](O)[C@H]1CCc2cc(F)ccc2O1)[C@@H]1CCc2cc(F)ccc2O1,inactive,20.9 µM (active),–,–,27.6 µM (active),21.1 µM (active),–,–,27.3 µM (active),–,–,–,24.3 µM (active) and 27.6 µM (active),inactive,27.3 µM (active),–
CCCN[C@H]1CCc2nc(N)sc2C1,inactive,inactive,inactive,–,inactive,–,inactive,inactive,inactive,inactive,inactive,inactive,–,inactive,inactive,inactive
NC(=O)c1cccnc1,inactive,inactive,inactive,inactive,–,–,inactive,–,inactive,inactive,inactive,inactive,inactive,inactive,inactive,inactive
COc1ccc2c(c1)c(CC(=O)OCC(=O)O)c(C)n2C(=O)c1ccc(Cl)cc1,inactive,inactive,inactive,–,–,inactive,inactive,inactive,inactive,inactive,inactive,inactive,–,inactive,inactive,inactive
COC(=O)Nc1nc2ccc(C(=O)c3ccccc3)cc2[nH]1,106 nM (active) and 1.18 µM (active),0.376 µM (active),106 nM (active) and 935 nM (active),53.1 nM (active) and 332 nM (active),–,0.188 µM (active),–,66.8 nM (active) and 662 nM (active),8.57 µM (active),–,469 nM (active),inactive,138 nM (active) and 1.53 µM (active),210 nM (active) and 3.3 µM (active),347 nM (active) and 2.43 µM (active),1.66 µM (active)
COc1cc2c(Nc3ccc(Br)cc3F)ncnc2cc1OCC1CCN(C)CC1,–,inactive,–,–,–,–,inactive,inactive,–,–,–,–,–,inactive,inactive,–
Cc1cccc(N(C)C(=S)Oc2ccc3ccccc3c2)c1,inactive,–,inactive,–,inactive,inactive,inactive,–,15.2 µM (active),–,inactive,inactive,24.6 µM (active),inactive,–,inactive
Nc1[nH]c(=O)ncc1F,inactive,inactive,inactive,inactive,–,–,inactive,inactive,inactive,inactive,–,inactive,inactive,inactive,inactive,inactive

SMILES,Potency [1],Potency [2],Potency [3],Potency [4],Potency [5],Potency [6],Potency [7],Potency [8],Potency [9],Potency [10],Potency [11],Potency [12],Potency [13],Potency [14],Potency [15],Potency [16]
COc1ccc(-c2ccc3cc(C(=O)O)ccc3c2)cc1C12CC3CC(CC(C3)C1)C2,–,1.87 µM (active),inactive,668 nM (active) and 1.05 µM (active),inactive,2.35 µM (active),inactive,18.7 µM (active),inactive,inactive,–,inactive,–,inactive,inactive,inactive
O=C(NCC1CN(c2ccc(N3CCOCC3=O)cc2)C(=O)O1)c1ccc(Cl)s1 (centres undefined),inactive,inactive,inactive,–,–,inactive,inactive,inactive,inactive,inactive,inactive,inactive,inactive,inactive,–,inactive
Cc1c(-c2ccc(O)cc2)n(Cc2ccc(OCCN3CCCCCC3)cc2)c2ccc(O)cc12,–,inactive,inactive,–,inactive,–,inactive,–,inactive,inactive,–,inactive,–,inactive,–,inactive
C[C@]12C=CC(=O)C=C1CC[C@@H]1[C@@H]2C(=O)C[C@@]2(C)[C@H]1CC[C@]2(O)C(=O)CO,inactive,inactive,inactive,inactive,inactive,inactive,inactive,inactive,inactive,inactive,inactive,inactive,inactive,–,inactive,inactive
Cc1cc(NS(=O)(=O)c2ccc(N)cc2)no1,inactive,inactive,inactive,–,inactive,inactive,inactive,–,–,–,inactive,inactive,inactive,inactive,inactive,–
CO[C@@]12[C@H](COC(N)=O)C3=C(C(=O)C(C)=C(N)C3=O)N1C[C@@H]1N[C@@H]12,9.35 µM (active),14.8 µM (active),1.33 µM (active) and 1.18 µM (active),266 nM (active) and 743 nM (active),347 nM (active) and 1.72 µM (active),335 nM (active) and 9.35 µM (active),inactive,inactive,1.72 µM (active) and 8.57 µM (active),1.33 µM (active),335 nM (active) and 1.05 µM (active),18.7 µM (active),3.85 µM (active),–,3.47 µM (active) and 3.06 µM (active),–
C[C@@H]1CN(c2c(F)c(N)c3c(=O)c(C(=O)O)cn(C4CC4)c3c2F)C[C@H](C)N1,inactive,inactive,inactive,inactive,–,inactive,inactive,inactive,inactive,inactive,inactive,inactive,inactive,–,inactive,inactive
CC(=O)Oc1ccccc1C(=O)Nc1ncc([N+](=O)[O-])s1,13.6 µM (active),8.55 µM (active),42.9 µM (active),–,28 µM (active) and 19.5 µM (active),10.8 µM (active) and 15 µM (active),–,–,inactive,42.9 µM (active) and 21.1 µM (active),27 µM (active) and 15 µM (active),42.9 µM (active),22.2 µM (active),–,39.5 µM (active) and 21.9 µM (active),42.9 µM (active) and 23.7 µM (active)
CCOCC(O)COc1ccc(NC(=O)CC[S+](C)C)cc1 (centres undefined),inactive,inactive,inactive,inactive,inactive,–,inactive,inactive,inactive,inactive,inactive,inactive,–,–,inactive,–
COCCCOc1cc(C[C@@H](C[C@H](N)[C@@H](O)C[C@H](C(=O)NCC(C)(C)C(N)=O)C(C)C)C(C)C)ccc1OC,inactive,inactive,inactive,inactive,inactive,inactive,inactive,–,inactive,inactive,inactive,inactive,inactive,–,inactive,–
N=C(N)c1ccc(OCCCCCOc2ccc(C(=N)N)cc2)cc1,–,inactive,21.1 µM (active) and 14.8 µM (active),33.2 µM (active),–,inactive,inactive,–,9.61 µM (active),20.9 µM (active),–,–,–,–,2.46 µM (active) and 4.85 µM (active),18.7 µM (active)
CCCc1nc(C)c2c(=O)[nH]c(-c3cc(S(=O)(=O)N4CCN(CC)CC4)ccc3OCC)nn12,–,–,–,–,–,–,–,–,–,–,–,–,–,–,12.2 µM (active),–
CC1=CC(=O)c2ccccc2C1=O,inactive,23.5 µM (active),13.3 µM (active) and 14.8 µM (active),21.1 µM (active) and 148 nM (active),–,7.43 µM (active),inactive,18.7 µM (active),21.7 µM (active),16.6 µM (active),16.8 µM (active) and 23.5 µM (active),inactive,–,–,inactive,18.7 µM (active)
CC(C)(Sc1cc(C(C)(C)C)c(O)c(C(C)(C)C)c1)Sc1cc(C(C)(C)C)c(O)c(C(C)(C)C)c1,inactive,inactive,–,–,inactive,–,inactive,–,inactive,inactive,inactive,inactive,inactive,–,inactive,–
CN1CCCC(n2nc(Cc3ccc(Cl)cc3)c3ccccc3c2=O)CC1 (centres undefined),–,1.32 µM (active),0.935 µM (active),0.833 µM (active),2.43 µM (active),–,9.35 µM (active),–,27.3 µM (active) and 4.82 µM (active),–,662 nM (active),1.48 µM (active),–,–,2.73 µM (active),–
CNCC[C@H](Oc1cccc2ccccc12)c1cccs1,–,inactive,1.18 µM (active),1.05 µM (active),–,inactive,inactive,–,19.4 µM (active) and 5.41 µM (active),–,inactive,–,15.5 µM (active),–,–,–
